In the library only some 2.3% were active in any assay of this set; here they are far more common.
Bcl-xL primary = blocks human Bcl-xL binding to Bim BH3 peptide. Q07817. inhibition, % at 10.9 µM. GST-Bcl-xL / FITC-Bim BH3 peptide fluorescence polarization. 320,000 tested, 0.7% active;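 active means inhibition above the mean of all tested compounds plus 3 SD, cutoff set per campaign, cut at about 30% in these data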;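 further: inhibitors lower millipolarization by displacing the labeled peptide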
Bim-Mcl-1 = inhibitors of Bim-Mcl-1 interaction, human. Q07820. Bead-based flow cytometry, Bim peptide-Mcl-1 binding. inhibition, % at 10 µM. 190,000 tested, 0.1% active; in the data active means inhibition above about 40%
Target sequence (Q07820 whole entry, looked up): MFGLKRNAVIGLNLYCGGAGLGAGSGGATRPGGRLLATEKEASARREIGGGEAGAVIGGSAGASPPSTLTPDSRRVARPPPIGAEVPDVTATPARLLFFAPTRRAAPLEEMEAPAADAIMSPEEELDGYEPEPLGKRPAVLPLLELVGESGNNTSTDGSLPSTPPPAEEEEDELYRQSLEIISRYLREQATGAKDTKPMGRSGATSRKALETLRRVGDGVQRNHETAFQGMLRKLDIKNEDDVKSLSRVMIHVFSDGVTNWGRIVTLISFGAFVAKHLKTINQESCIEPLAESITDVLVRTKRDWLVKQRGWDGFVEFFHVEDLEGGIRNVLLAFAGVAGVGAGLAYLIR
GLD-1 TGE inh = GLD-1-TGE RNA interaction inhibition (C. elegans) | Q17339 | purified GLD-1 + fluorescein TGE RNA, fluorescence polarization | inhibition, % at 5.96 µM | 320,000 tested, 0.44% active | AID 2280;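 active means percent inhibition above a per-plate cutoff, the plate mean of test compounds plus 3 SD, cut at about 30% in these data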
Target sequence (Q17339 whole entry, looked up): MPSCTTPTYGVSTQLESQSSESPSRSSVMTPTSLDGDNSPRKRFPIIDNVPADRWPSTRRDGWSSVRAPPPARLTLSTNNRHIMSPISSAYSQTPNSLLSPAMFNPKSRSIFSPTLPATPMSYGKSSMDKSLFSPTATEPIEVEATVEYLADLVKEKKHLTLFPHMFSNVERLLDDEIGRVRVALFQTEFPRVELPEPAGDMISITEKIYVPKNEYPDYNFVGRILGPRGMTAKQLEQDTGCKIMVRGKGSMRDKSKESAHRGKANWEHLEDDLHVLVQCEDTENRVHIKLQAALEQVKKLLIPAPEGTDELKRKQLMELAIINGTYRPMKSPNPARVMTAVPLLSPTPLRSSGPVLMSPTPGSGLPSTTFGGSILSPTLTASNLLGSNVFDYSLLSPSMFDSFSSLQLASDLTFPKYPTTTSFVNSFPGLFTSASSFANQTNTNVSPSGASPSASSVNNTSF
Mcl1-Bid inh = disrupts binding of human Mcl-1 to Bid peptide. 220,000 tested, 0.97% active. AID 1021. TR-FRET Mcl-1/Bid-Dy647 peptide binding, 1536-well. Q07820. inhibition, % at 21.7 µM;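 active means compounds that cut the binding signal by more than half at the single screening dose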;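 further: His-tagged Mcl-1 with europium anti-His antibody binding Bid BH3 peptide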
Mcl1 Noxa PPI = disrupts binding of human Mcl-1 to Noxa peptide; Q07820; TR-FRET Mcl-1/Noxa peptide binding, 2 h; inhibition, % at 21.7 µM; 220,000 tested, 1.5% active; AID 1022;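 active means compounds that cut the protein-peptide binding signal by more than 50% relative to plate controls in a single-dose test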;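 further: His-tagged Mcl-1 with rhodamine Noxa BH3 peptide and terbium anti-His antibody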
MCL1-BIM inh = disrupts human MCL1 binding to BIM-BH3 peptide. GST-MCL1 / FITC-Bim-BH3 fluorescence polarization. inhibition, % at 10.9 µM. 320,000 tested, 0.68% active;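 active means inhibition above the mean inhibition of all tested compounds plus 3 SD, set per campaign, cut at about 40% in these data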;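 further: higher means more loss of mP so more displacement of Bim peptide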
Of the large screens only hits and unclear results are named; the others gave an inactive call.

CCOC(=O)N1CCN(C(=O)c2cn(CC)c3ccc(S(=O)(=O)N4CCOCC4)cc3c2=O)CC1	none (no result: Bim-Mcl-1, Mcl1-Bid inh, Mcl1 Noxa PPI)
CC(=O)N1CCN(c2ccc(N)cc2)CC1	none (no result: Bim-Mcl-1, Mcl1-Bid inh, Mcl1 Noxa PPI)
Cc1ccc(NC(=O)CN2C(=O)S/C(=C\c3cccn3-c3cccc(C(=O)O)c3)C2=O)cc1C	none
CCn1c2ccccc2c2cc(NC(=O)CN3CCCC3)ccc21	none (no result: Bim-Mcl-1, Mcl1-Bid inh, Mcl1 Noxa PPI)
CC(C)C(=O)OCC(=O)NCc1ccccc1Cl	none
CC1CCN(CCOc2ccccc2-c2ccccc2)CC1	none
CCOC(=O)N1CCC(Nc2c(NCCCN(CC)Cc3ccccc3)c(=O)c2=O)CC1	none
O=C(COC(=O)c1ccccc1O)Nc1ncc(Cl)cc1Cl	Bcl-xL primary 35.6, MCL1-BIM inh 40.3
O=C(CCC1CCCN(C(=O)CCC(F)(F)F)C1)NCc1ccc(F)c(F)c1 (stereo not drawn)	Mcl1 Noxa PPI 53
CCc1ccc2nc(N3C(=O)C(O)=C(C(=O)c4ccco4)C3c3cccs3)sc2c1 (stereo not drawn)	Mcl1 Noxa PPI 53
COc1ccc(/C=N/NC(=O)Nc2cccc3nsnc23)cc1	Mcl1-Bid inh 53
CC(=O)Oc1c(Cl)cc(Cl)cc1/C=C/c1ccc2ccccc2n1	none (no result: Mcl1 Noxa PPI)
CC(C)(C)c1cc(-c2csc(Nc3ccccc3)[n+]2Cc2ccc(C(=O)O)cc2)cc(C(C)(C)C)c1O	Mcl1-Bid inh 88, Mcl1 Noxa PPI 92 (no result: Bim-Mcl-1)
Cc1ccc(-c2cc(C(=O)Nc3nccs3)c3ccccc3n2)o1	Mcl1 Noxa PPI 67
CCCCCCOC(=O)C(C#N)c1nc2ccccc2nc1N1CCN(C)CC1 (stereo not drawn)	Mcl1 Noxa PPI 53
Cc1cc(C)nc(N(C#N)S(=O)(=O)c2ccccc2Cl)n1	Mcl1-Bid inh 89
CC(=O)NN1C(=O)c2ccc3c4c(ccc(c24)C1=O)C(=O)N(NC(C)=O)C3=O	none (no result: Bim-Mcl-1, Mcl1-Bid inh, Mcl1 Noxa PPI)
Nc1[nH]n2c(=O)cc(-c3ccccc3)nc2c1N=Nc1ccc2c(c1)OCO2	Mcl1 Noxa PPI 60
Clc1ccc2c(N/N=C/c3ccc(Br)cc3)ccnc2c1	none
O=C(NC(=S)Nc1ccc(-c2ccc(CO)o2)cc1)c1cccs1	Mcl1 Noxa PPI 63
Cc1ccc(-c2csc(Nc3ccc(S(N)(=O)=O)cc3)n2)o1	Mcl1 Noxa PPI 64
Cc1ccc(NC(=O)c2sc3nc4c(c(-c5ccco5)c3c2N)CCC4)cc1	GLD-1 TGE inh 64
COC(=O)c1ccc(/C=C(\C#N)c2nc3ccccc3s2)cc1	Mcl1-Bid inh 59, Mcl1 Noxa PPI 59
Cc1ccc(SCc2cc(=O)n(C)[nH]2)cc1	none
N#CC(C#N)=C(N)CSc1cccc[n+]1[O-]	Bcl-xL primary 30
COc1cc(/C=C(\C#N)C(=O)c2c[nH]c3ccccc23)cc(OC)c1O	Mcl1 Noxa PPI 70.4
CCCCCCc1cc2cc(S(=O)(=O)c3ccc(F)c(Cl)c3)c(=O)oc2cc1O	GLD-1 TGE inh 97
CCOc1cc(/C=C2\C(=O)NN(c3ccccc3)C2=O)cc([N+](=O)[O-])c1O	Mcl1 Noxa PPI 51
COCCCNc1nc2c(-c3ccc(Cl)cc3)nnn2c2ccccc12	none
COc1cc(/C=C(\C#N)c2nc3ccccc3[nH]2)cc(OC)c1O	Mcl1 Noxa PPI 72.4
COc1ccc2oc(C(=O)OCC(=O)N(CCC#N)c3ccccc3)c(C)c2c1	none (no result: Bim-Mcl-1, Mcl1-Bid inh, Mcl1 Noxa PPI)
COc1ccc(NC(=O)c2c(NC(=O)CCC(=O)O)sc(-c3ccccc3)c2C)cc1	none
COc1ccc(NC(=O)c2cc(-c3ccc(C)o3)nc3ccccc23)cc1OC	Mcl1 Noxa PPI 64
Cc1ccc2nc(/C(C#N)=C/c3ccc(-c4cccc([N+](=O)[O-])c4)o3)[nH]c2c1	Mcl1 Noxa PPI 79.9
COc1ccccc1Nc1nc2nonc2[nH]c1=O	none
CC1=N/C(=C/c2ccco2)C(=O)O1	none (no result: Bcl-xL primary, GLD-1 TGE inh, MCL1-BIM inh)
O=[N+]([O-])c1ccc(N/N=C/c2ccc(O)c(O)c2O)c(S(=O)(=O)N2CCOCC2)c1	Mcl1 Noxa PPI 104 (no result: Bcl-xL primary, GLD-1 TGE inh, MCL1-BIM inh)
COC(=O)c1ccc(NC(=O)c2ccccc2N(C)S(=O)(=O)c2ccccc2)cc1	Mcl1-Bid inh 98
CC(OC(=O)CNC(=O)c1ccc(F)cc1)C(=O)Nc1ccc(S(=O)(=O)N2CCOCC2)cc1 (stereo not drawn)	none (no result: Bim-Mcl-1, Mcl1-Bid inh, Mcl1 Noxa PPI)
O=C(O)c1cccc(-c2ccc(/C=c3/sc4nc5ccccc5n4c3=O)o2)c1	Mcl1 Noxa PPI 89 (no result: Bim-Mcl-1)
O=C(O)CCn1cc(/C=C\C(=O)c2ccc(Cl)cc2)c(-c2cccc(Br)c2)n1	Mcl1-Bid inh 58
Cc1cc(C2=NNC(=Nc3ccc(S(=O)(=O)N4CCOCC4)cc3)SC2)c(C)n1C	Mcl1 Noxa PPI 72.0 (no result: Bim-Mcl-1)
COc1ccc(-c2ccc(-c3noc(-c4ccccc4F)n3)c(OC)n2)cc1	Mcl1-Bid inh 56 (no result: Bcl-xL primary, GLD-1 TGE inh, Mcl1 Noxa PPI, MCL1-BIM inh)
COC(=O)/C=c1/sc2nc3ccccc3n2c1=O	none
N/C(=N\OC(=O)CC1CCCCC1)c1ccncc1	none
CN(C)c1ccc(Nc2nc(N)c([N+](=O)[O-])c(N3CCOCC3)n2)cc1	Mcl1 Noxa PPI 83
O=c1cc2oc3cc(O)c(O)cc3c(-c3ccccc3O)c-2cc1O	none (no result: Bcl-xL primary, Bim-Mcl-1, GLD-1 TGE inh, MCL1-BIM inh)
Cc1ccc(O)c(N)c1	none (no result: Bim-Mcl-1, Mcl1-Bid inh, Mcl1 Noxa PPI)
NS(=O)(=O)c1ccc(NS(=O)(=O)c2ccc(NC(=O)c3ccc(-c4ccccc4)cc3)cc2)cc1	Mcl1-Bid inh 54
N#C/C(=C(/O)CN1CCN(c2ccccc2F)CC1)c1nc(-c2ccccc2)cs1	Bim-Mcl-1 46
COC(=O)c1ccc(N2C(=O)CC(Sc3n[nH]c(C)n3)C2=O)cc1 (stereo not drawn)	Mcl1 Noxa PPI 53
CCC1CSC(Nc2ccc(C(=O)/C=C/c3ccc(OC)c(OC)c3)cc2)=N1 (stereo not drawn)	Mcl1 Noxa PPI 68
O=C(Nc1cccc(-n2cnnn2)c1)c1cnccc1Cl	none (no result: Bim-Mcl-1, Mcl1-Bid inh, Mcl1 Noxa PPI)
CCNc1ccc(S(N)(=O)=O)cc1[N+](=O)[O-]	Mcl1 Noxa PPI 51.3
CC(/C=C1\SC(=Nc2cccnc2)NC1=O)=C\c1ccccc1	none (no result: Bim-Mcl-1)
Cc1cc(OC(C)C(=O)NCc2ccncc2)c2c(C)c(C)c(=O)oc2c1 (stereo not drawn)	none (no result: Bim-Mcl-1, Mcl1-Bid inh, Mcl1 Noxa PPI)
Cc1oc2cc(O)ccc2c(=O)c1-c1cnn(-c2ccccc2)c1	none
CCn1c2ccccc2c2cc(NC(=O)CNCc3ccccc3OC)ccc21	none (no result: Bim-Mcl-1, Mcl1-Bid inh, Mcl1 Noxa PPI)
CC1(C)CC2CC(C)(CN2C(=S)Nc2ccccc2F)C1 (stereo not drawn)	none
O=C(Nc1cccc(C(F)(F)F)c1)Oc1ccccc1N1CCOCC1	none (no result: Bim-Mcl-1)
O=C(CNC(=O)c1ccccc1F)Nc1ccc2c(c1)OCO2	none (no result: Bcl-xL primary, Bim-Mcl-1, Mcl1-Bid inh, Mcl1 Noxa PPI, MCL1-BIM inh)
CC(C)c1c(Cl)c(O)c(-c2ccccc2)c(=O)n1-c1ccc(F)cc1	Mcl1-Bid inh 57
COc1cc(/C=C2\C(=O)NN(c3ccccc3)C2=O)cc([N+](=O)[O-])c1O	Mcl1 Noxa PPI 51

High-throughput results (PubChem)
